# This is one part of a sample in which hits are shown more often than they occur.
# Giardia FBPA inh: qHTS Assay for Inhibitors of Fructose-1,6-bisphosphate Aldolase from Giardia Lamblia | Potency, µM (top dose mostly 59.6 µM), without a hit: at the highest dose activity, negative = inhibition, actives largely listed as inhibitors | A8B2U2 | AID 2451, 2010 | purified Giardia FBPA | hit rate 0.71% among 290,000; further: potency means the concentration at half of the fitted maximal effect; on the % scale 0 is the no-effect control and ±100 the full control effect; nearly all actives have a fitted effect of over 55% in size
#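 40 nM FBPA preincubated 10 min at RT with compound (up to 57.5 uM final), then substrate plus GAPDH/TPI/NAD/arsenate coupling and diaphorase/resazurin added. Fluorescence read after 20 min at RT, 525/598 nm.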
# Shiga inhibitor: A qHTS for Small Molecule Inhibitors of Shiga Toxin | AID 2315, 2010 | Vero cells, Shiga toxin protein synthesis inhibition reporter | inhibition, % at 38.7 µM | hit rate 9.2% among 290,000; in the data active means inhibition mostly above about 28%, no sharp cut-off; inactive means mostly below about 43%; further: 0% is about no effect
# TbPYK inhibitor: qHTS of Trypanosoma Brucei Inhibitors. TbPYK enzyme, Kinase-Glo Plus ATP luminescence, 45 min. AID 624173, 2012. pyruvate kinase (Trypanosoma brucei), Q57TT1. Potency, µM (series often up to 76.8 µM), inactives show at the highest dose activity, negative = inhibition, actives largely listed as inhibitors. hit rate 0.12% among 410,000; further: potency means the concentration at half of the fitted maximal effect; on the % scale 0 is the no-effect control and ±100 the full control effect; nearly all actives have a fitted effect of over 50% in size
#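 Activity of T. brucei pyruvate kinase was followed by Kinase-Glo Plus luminescence after the enzyme reacted 45 min at room temperature with 130 uM ADP (final) and substrate. Test compounds were added before ADP at multiple concentrations.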
# Cycloheximide cs: Cycloheximide Counterscreen for Small Molecule Inhibitors of Shiga Toxin; cell reporter, cycloheximide protein synthesis inhibition counterscreen; AID 2314, 2010; max response, %; hit rate 12% among 300,000; in the data active means max response mostly above about 13%, no sharp cut-off; inactive means mostly below about 14%; further: read at 38.3 µM for the half of the compounds with a filed dose; 0% is about no effect
# LmPK inh: qHTS Assay for Inhibitors of Leishmania Mexicana Pyruvate Kinase (LmPK). AID 1721, 2009. hit rate 0.37% among 290,000. purified LmPK, Kinase-Glo ATP luminescence, 1 h. Potency, µM (series often up to 57.5 µM), inactives show top-dose activity change, negative = inhibition, hits mostly inhibitors; further: potency means the concentration at half of the fitted maximal effect; on the % scale 0 is the no-effect control and ±100 the full control effect
# Target sequence (Q27686 whole entry, looked up): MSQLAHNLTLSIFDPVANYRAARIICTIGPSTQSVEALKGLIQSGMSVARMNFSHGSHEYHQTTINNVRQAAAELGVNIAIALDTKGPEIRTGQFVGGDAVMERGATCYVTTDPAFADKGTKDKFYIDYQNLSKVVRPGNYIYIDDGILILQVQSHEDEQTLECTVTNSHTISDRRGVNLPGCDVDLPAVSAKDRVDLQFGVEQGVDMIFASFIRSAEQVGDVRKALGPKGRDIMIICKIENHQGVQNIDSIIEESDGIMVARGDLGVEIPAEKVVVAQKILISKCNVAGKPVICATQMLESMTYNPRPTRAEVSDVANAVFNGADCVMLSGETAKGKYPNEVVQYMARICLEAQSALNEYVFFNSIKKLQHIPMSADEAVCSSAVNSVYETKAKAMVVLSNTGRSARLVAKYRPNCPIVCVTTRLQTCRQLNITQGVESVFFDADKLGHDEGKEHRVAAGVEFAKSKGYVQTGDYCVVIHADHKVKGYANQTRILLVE
#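 Screened at intermediate enzyme activity to detect both inhibitors and activators: LmPK at 0.1 nM, with a 0.5 nM enzyme column as activation reference. PEP 0.5 mM, ADP 0.1 mM; ATP detected by luminescence after 1 h.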
# RE007 growth inh: qHTS Assay for Inhibitors of the HIV-1 protein Vpr. hit rate 0.21% among 360,000. S. pombe RE007 Vpr strain, BacTiter-Glo ATP luminescence, 24 h. Potency, µM (titrated, usually from 92.2 µM), for the others: at the highest dose activity change, negative = less growth, most hits filed as inhibitors. AID 651644, 2012; active means well fitted falling curve with a large enough effect; inconclusive means small, poorly fitted or top-dose-only effect; inactive means no such curve, though single readings can be large or run the other way; further: potency means the concentration at half of the fitted maximal effect; on the % scale 0 is the no-effect control and ±100 the full control effect; nearly all actives have a fitted effect of over 50% in size
#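 Fission yeast RE007 carrying one integrated HIV-1 vpr copy, seeded at OD 0.01 in PMG+AL medium with 23 nL pinned compound. Grown 24 h at 30 degrees; viability read by BacTiter-Glo luminescence after 5 min.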
# An asterisk follows results filed as active; ? = inconclusive; nt = no result given. Unless noted, the call rests on the fitted dose curve; in most records, active means well fitted curve in the direction sought with a large enough effect; inconclusive means small, poorly fitted or top-dose-only effect, or another doubt; inactive means no such curve, though single readings can be large; an effect the other way counts as inactive or inconclusive.
SMILES,Giardia FBPA inh,Shiga inhibitor,TbPYK inhibitor,Cycloheximide cs,LmPK inh,RE007 growth inh
CCN(CC)c1cc(C)c2cc(NC(=O)c3ccccc3F)ccc2n1,6.4%,22.0,3.2%,16.3*,0.3%,-6.4%
CCCCCCOC(=O)c1ccccc1NC(=O)/C=C/C(=O)O,8.9%,116.9*,3.5%,51.3*,-0.6%,?
CCn1ncc(Br)c1C(=O)Nc1ncc(C)s1,-3.9%,68.9*,3.7%,26.8,-5.0%,-8.3%
Cc1cccc(Nc2nnc(SCC(=O)Nc3cccc(S(=O)(=O)N4CCCCC4)c3)s2)c1,-2.3%,77.5*,-3.8%,29.2*,-2.5%,-5.9%
COC(=O)C[C@@H]1C=C[C@H](NC(=O)c2ccccc2)[C@@H](CO)O1,nt,nt,nt,nt,nt,11.4%
Cc1ccc(C(=O)Nc2ccc3c(c2)C(=O)NC3=O)cc1,-10.3%,10.9,-8.4%,13.9*,1.4%,4.2%
CC(C)(C)c1ccc(C(=O)Nc2ccc(NC(=O)c3ccco3)cc2)cc1,2.5%,-22.2,-7.3%,-1.4,-1.9%,-15.7%
Cc1ccnc(NS(=O)(=O)c2ccc(NC(=O)C(C)(C)Oc3ccc(Cl)cc3)cc2)n1,nt,nt,2.4%,nt,nt,nt
Cc1ccc(OC(F)F)c(NC(=O)Nc2ccc3c(c2)OCO3)c1,3.0%,-9.8,-4.5%,-3.6,4.8%,-5.8%
NC(=O)c1sc2nnc(-c3ccccc3)c(-c3ccccc3)c2c1N,-1.5%,24.9,-0.9%,-3.6,2.6%,10.7%
CCOc1ccc(CCNC(=O)c2ccc3nc(CC)c(CC)nc3c2)cc1,7.6%,15.0,1.5%,-0.3,-5.3%,5.7%
CC(C)NC(=O)c1ccc2c(c1)nc1n2CCCCC1,nt,nt,-3.2%,nt,nt,nt
CCCn1c2ccccc2c2cnn(CC(=O)Nc3ccccc3OC)c(=O)c21,nt,nt,3.7%,nt,nt,nt
CC(=O)c1ccc(N2CCN(C(=O)c3cccs3)CC2)c(F)c1,10.6%,16.3,-0.3%,16.0*,-3.1%,-19.7%
COc1ccc(/C=C/C(=O)Nc2ccccc2)cc1OC,-10.2%,126.7*,-2.8%,35.6*,-8.2%,-1.4%
CN(C(=O)CSc1nc2ccc(NC(=O)COc3ccc(F)cc3)cc2s1)c1ccccc1,nt,nt,3.8%,nt,nt,nt
CN(C(=O)c1ccc(COc2ccccc2Cl)o1)c1ccccc1,-2.5%,16.9,2.6%,14.7,1.8%,-7.2%
CCOc1ccc(C2C(C(=O)c3ccc(C)o3)=C(O)C(=O)N2c2nc(C)c(C(=O)OC)s2)cc1 (configuration not stated),-22.5%,47.5*,0.3%,26.4*,4.8%,-12.8%
CC/C=C\C[C@@H](/C=C/C=C\C/C=C\C/C=C\CCCC(=O)O)OO,1.0%,nt,nt,nt,nt,nt
COc1ccccc1C(=O)Nc1ccc(CN2CCCCC2)cc1,0.3%,10.1,2.2%,11.2*,-5.8%,4.9%
COc1cccc(NC(=O)c2ccc3snnc3c2)c1,-1.2%,80.5*,1.0%,37.5*,?,-1.6%
COc1ccc(-c2nnn(Cc3ccccc3F)n2)cc1,6.3%,95.7*,-3.3%,48.7*,1.6%,-23.6%
CC(C)COc1ccc(C(=O)NCc2ccco2)cc1,0.0%,35.8*,-4.8%,14.1*,-0.8%,10.5%
O=C(O)c1ccc(-c2nc(-c3cccc(C(F)(F)F)c3)cs2)cc1,25.8%,79.0,-2.4%,6.9,4.4%,5.7%
O=C(CSc1ncn[nH]1)c1ccccc1,?,51.6*,?,16.6,8.0%,4.5%
SMILES,Giardia FBPA inh,Shiga inhibitor,TbPYK inhibitor,Cycloheximide cs,LmPK inh,RE007 growth inh
CCc1nnc(NS(=O)(=O)c2ccc(NCc3cc(Br)ccc3O)cc2)s1,nt,-6.1,-5.8%,1.4,-6.4%,30.8%
COc1ccc(NC(=O)c2ccc(-n3cccn3)c([N+](=O)[O-])c2)cc1,-16.2%,26.8,2.8%,-0.5,0.1%,10.4%
O=C(Cn1nnc(-c2cccc(C(F)(F)F)c2)n1)N1CCCCCC1,-0.3%,-2.5,-11.8%,-3.2,15.9%,-2.3%
C=CCN1CCN(C(=O)c2oc3ccccc3c2C)CC1,-15.4%,20.7,-10.0%,20.3*,1.3%,-8.4%
O=C(NCc1ccc(F)cc1)C1CCCN(S(=O)(=O)c2ccc(Br)s2)C1 (configuration not stated),-2.1%,54.6*,-5.4%,14.0,-1.4%,-8.4%
CC(C)(C)CC(=O)NC(=S)NCCc1ccccc1,-0.8%,62.1,-2.4%,29.8*,-4.2%,-13.5%
Cn1c(NC(=O)c2ccc(F)cc2)nc2ccccc21,-2.6%,39.9*,0.6%,30.7*,-9.9%,-13.1%
CCN(CC)CCN1C(=O)c2oc3ccccc3c(=O)c2C1c1ccccc1 (configuration not stated),-6.8%,35.0,-2.6%,34.6*,-5.0%,-2.0%
Cc1ccc(Nc2c(-c3ccc(C)o3)nc3ncccn23)cc1,2.4%,54.2*,-14.9%,21.3*,0.6%,5.9%
c1ccc2c(c1)CCN(c1nc3cc4c(cc3s1)OCO4)C2,-26.6%,97.0*,-19.4%,39.9*,?,-11.2%
COc1ccc(/C(C)=N/Nc2nc3ccccc3nc2C)cc1,?,76.0*,0.6%,45.3*,-9.8%,11.0%
O=C(C1=C(O)/C(=C/c2ccc(O)cc2)CCC1)C(F)(F)F,-10.9%,43.9*,-7.0%,30.5*,-4.3%,?
COc1ccc2nc(SC)c(C#N)cc2c1,0.1%,38.2,-0.4%,16.6,-3.9%,2.9%
COc1ccc(-c2nnc(SCc3nc4ccccc4s3)n2C(C)C)cc1,-3.2%,85.5*,-14.4%,27.7*,-10.2%,-11.9%
O=C(CN(C(=O)CCC(=O)Nc1ccccn1)c1ccc2c(c1)OCCO2)NCCc1ccccc1,-3.7%,28.6,-2.9%,11.6*,0.2%,17.4%
COCCCn1nnnc1SCC(=O)Nc1nc2ccccc2s1,nt,-3.7,1.0%,10.5,1.7%,-4.7%
CC(C)n1c(-c2ccc(N(C)C)cc2)nc2ccccc21,10.2%,113.5*,-15.0%,28.7*,-7.9%,-21.5%
CCCc1nc2ccccc2c(=O)n1/N=C/c1c(C)[nH]n(-c2ccc(C)cc2)c1=O,?,11.5,-6.4%,8.9,?,15.8µM*
CCOc1ccc(C(=O)c2cn(CC(=O)Nc3ccc(F)cc3)c3cc4c(cc3c2=O)OCO4)cc1,nt,nt,5.0%,nt,nt,nt
CCOC(=O)c1noc2ncn(CC(=O)Nc3ccccc3OC)c(=O)c12,nt,nt,5.6%,nt,nt,nt
COc1ccc(N2CCN(C(=O)COC(=O)CSc3ccccc3)CC2)cc1,nt,nt,6.8%,nt,nt,?
O=C(Oc1ccc2[nH]cc(CCN3C(=O)c4ccccc4C3=O)c2c1)c1ccco1,0.1%,41.0,1.8%,27.1*,-2.3%,-3.2%
Cc1cccc(Nc2nc(NCCCN3CCOCC3)nc(N)c2[N+](=O)[O-])c1,3.5%,-11.2,-12.3%,-2.9,3.6%,-1.8%

# High-throughput results deposited in PubChem BioAssay by National Center for Advancing Translational Sciences (NCATS).
